Sampled rows, rich in hits. Any-hit rate of the full collection: about 7.1%.
PINK1 expr mod: modulators of PINK1 expression; PINK1 immunofluorescence, high-content cytometry, 24 h; Potency, µM (top dose mostly 76.6 µM), inactives show top-dose activation (PINK1 increase), hits mostly activators; 0.2% of 410,000 active; active means well fitted activation curve with a large enough effect; inconclusive means small, poorly fitted or top-dose-only effect; cell line not stated here; further: potency means the concentration at half of the fitted maximal effect; % of control where 0% means no effect; nearly all actives have a fitted effect of over 65% in size
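A stable cell line was treated with compounds at 5 concentrations for 24 hours, with CCCP as control. PINK1 levels and mitochondrial localization were measured by immunofluorescence with mitochondrial, cell and nuclear markers after fixation, read by laser-scanning cytometry.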
MCF10A rereplic: DNA re-replication induction in MCF 10a cells; MCF 10A DNA re-replication, Hoechst nuclear intensity, 48 h; Potency, µM (top dose mostly 46.1 µM), inactives show top-dose activity, positive = re-replication, hits mostly activators; 2.9% of 350,000 active; AID 624296; further: potency means the concentration at half of the fitted maximal effect; % of control where 0% means no effect; nearly all actives have a fitted effect of over 50% in size
IL-1B inflam inh: blocks inflammasome-driven IL-1 beta release; AID 743279; THP-1 LPS/ATP IL-1B secretion, AlphaLISA, 16 h; active compounds read low; 4.7% of 360,000 active; activity change, % at 57.5 µM; in the data active means activity change below about -50%; inconclusive means mostly about -30% to -49%; further: on the % scale 0 is the no-effect control and ±100 the full control effect
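THP-1 cells pretreated 1 hr with compounds (up to 57.5 uM final), then stimulated with LPS (250 ng/mL final) plus ATP (1.25 mM final); secreted IL-1B measured by AlphaLISA after 16 hr, decreased signal indicating inhibition.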
S2 tox: cell viability loss in ATXN counter-screen; S2 cells (HEK-293 line with an ATXN2-luciferase reporter) viability, CellTiter-Fluor protease fluorescence, 24 h; Potency, µM (highest dose often 56.7 µM), usual class: cytotoxic; 0.49% of 400,000 active; AID 651635; further: potency means the concentration at half of the fitted maximal effect; nearly all actives have a fitted effect of over 40% in size
ATXN2 expr inh: inhibitors of ATXN2 expression; HEK-293 ATXN2-luciferase reporter, luminescence, 24 h; Potency, µM (doses to about 57 µM), for the others: at the top dose activity change, negative = inhibition, usual class: inhibitors; 0.72% of 360,000 active; further: potency means the concentration at half of the fitted maximal effect; on the % scale 0 is the no-effect control and ±100 the full control effect; nearly all actives have a fitted effect of over 55% in size
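qHTS (up to 57 uM final) was run with 24 h compound exposure of reporter cells at 37 °C. Each well was multiplexed: SteadyGlo luminescence measured ATXN2-luciferase expression after a fluorogenic Gly-Phe-AFC viability readout (25 uM final).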
SW480 rerep: DNA re-replication induction in SW480 cells | SW480 DNA re-replication, Hoechst DNA content imaging, 48 h | Potency, µM (series often up to 46.1 µM), inactives show at the top dose re-replication activation, actives largely listed as activators | 1.8% of 340,000 active; further: potency means the concentration at half of the fitted maximal effect; % of control where 0% means no effect; nearly all actives have a fitted effect of over 55% in size
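Compounds, transferred as 23 nL by pin tool, were incubated with cells for 48 hr; DNA content per nucleus was then quantified by Hoechst staining and fluorescence plate imaging.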
An asterisk follows results filed as active; [ ] = dose if it differs, or a comment. Unless noted, the call rests on the fitted dose curve; in most records, active means well fitted curve in the direction sought with a large enough effect; inconclusive means small, poorly fitted or top-dose-only effect, or another doubt; inactive means no such curve, though single readings can be large; an effect the other way counts as inactive or inconclusive.

`O=C(COC(=O)c1ccc2c(c1[N+](=O)[O-])C(=O)c1ccccc1C2=O)NC1CC1` gave PINK1 expr mod 5%, MCF10A rereplic inconclusive, IL-1B inflam inh -77*, S2 tox 28µM*, ATXN2 expr inh -16% and SW480 rerep inconclusive.
`C=CCOc1cccc(/C=C2\C(=O)N(Cc3ccc(C)cc3)C(C)=C2C(=O)OC)c1` gave PINK1 expr mod 3%, MCF10A rereplic 16µM*, IL-1B inflam inh -91*, S2 tox inactive, ATXN2 expr inh inconclusive and SW480 rerep inconclusive.
Cc1ccc(C(=O)/C=C/c2ccc(-c3ccccc3[N+](=O)[O-])o2)cc1 was read as PINK1 expr mod -2%[38.3 µM], MCF10A rereplic -2%, IL-1B inflam inh -95*, S2 tox inactive, ATXN2 expr inh -17% and SW480 rerep -1%.
Screening COc1ccc(C)c2sc(N(CCN(C)C)C(=O)c3ccc4ccccc4c3)nc12 returned PINK1 expr mod -1%, MCF10A rereplic 0%, IL-1B inflam inh -54*, S2 tox inactive, ATXN2 expr inh -32% and SW480 rerep -15%.
Screening Cc1cc(N2CCCCC2)nc2ccc(NC(=O)c3ccc(Br)o3)cc12 returned PINK1 expr mod 2%, MCF10A rereplic 8.2µM*, IL-1B inflam inh -66*, S2 tox inconclusive, ATXN2 expr inh -29% and SW480 rerep inconclusive.
`O=C(c1ccc(=O)[nH]c1)N(c1ccccc1)C(CCc1ccccc1)c1nc2ccccc2[nH]1` (centres undefined) gave PINK1 expr mod 2%, IL-1B inflam inh -9, S2 tox inconclusive and ATXN2 expr inh 1%.
For O=Cc1cc([N+](=O)[O-])ccc1N1CCN(Cc2ccc3c(c2)OCO3)CC1 the results were PINK1 expr mod inconclusive, MCF10A rereplic inconclusive, IL-1B inflam inh -64*, S2 tox inactive, ATXN2 expr inh -24% and SW480 rerep -14%.
For O=C(Nc1ccc(Br)cc1)c1cc(S(=O)(=O)N2CCc3ccccc32)ccc1F the results were PINK1 expr mod 5%, S2 tox inactive and ATXN2 expr inh -20%.
Cc1cc(C)c(S(=O)(=O)/N=C2/C=C(Sc3ncn[nH]3)C(=O)c3ccccc32)cc1C was read as PINK1 expr mod 1%, MCF10A rereplic 2.3µM*, IL-1B inflam inh -88*, S2 tox 22µM*, ATXN2 expr inh 14µM* and SW480 rerep 2.6µM*.
C/C(=C1\CCOC(=O)S1)N(C=O)Cc1cnc(C)nc1N was read as S2 tox inactive and ATXN2 expr inh 5%.
`O=C(Nc1cccc(-c2cn3ccccc3n2)c1)c1cccc(Cl)c1` gave PINK1 expr mod -3%, MCF10A rereplic inconclusive, IL-1B inflam inh -104*, ATXN2 expr inh inconclusive and SW480 rerep 21%.
For CN(C(=O)CN1C(=O)/C(=C/c2ccccc2F)SC1=S)C1CCS(=O)(=O)C1 (centres undefined) the results were PINK1 expr mod 0%, MCF10A rereplic -1%, IL-1B inflam inh -1, S2 tox inactive, ATXN2 expr inh 30% and SW480 rerep 4%.
`O=C(c1cc(-c2ccc(O)cc2)on1)N1CCN(c2ccccc2)CC1` gave PINK1 expr mod 6%, MCF10A rereplic 13%, IL-1B inflam inh -54*, S2 tox inconclusive, ATXN2 expr inh 18% and SW480 rerep -10%.
Screening CC1CCCN(CCCNC(=O)c2ccc3c(c2)N(Cc2ccc(F)cc2)C(=O)c2ccccc2S3=O)C1 (centres undefined) returned PINK1 expr mod 0%, MCF10A rereplic 2%, IL-1B inflam inh -58*, S2 tox inactive, ATXN2 expr inh -25% and SW480 rerep 21µM*.
`COc1ccc2c(c1)c1c(c(=O)n(-c3ccc(OC)c(OC)c3)c(=O)n1Cc1ccccc1F)n2C` gave PINK1 expr mod 3%, S2 tox inactive and ATXN2 expr inh 16%.
Screening Cc1ccc(-c2noc(C3CCCN(C(=O)c4ccc(F)cc4F)C3)n2)cc1 (centres undefined) returned PINK1 expr mod 2%[38.3 µM], MCF10A rereplic inconclusive, IL-1B inflam inh inconclusive, S2 tox inactive, ATXN2 expr inh -8% and SW480 rerep 4%.
`Cc1ccc(C(=O)N/N=C/c2cc(Br)ccc2O)cn1` gave PINK1 expr mod 7%, MCF10A rereplic 3%, IL-1B inflam inh 185, S2 tox inconclusive, ATXN2 expr inh 2µM* and SW480 rerep 2%.
`O=C1S/C(=C\C=C\c2ccco2)C(=O)N1c1ccccc1` gave PINK1 expr mod 6%, MCF10A rereplic inconclusive, IL-1B inflam inh -78*, S2 tox inactive, ATXN2 expr inh 11% and SW480 rerep inconclusive.
CC(=O)c1cc2c(cc1F)C(C)(C)CCC2(C)C was read as PINK1 expr mod 11%, MCF10A rereplic -1%, IL-1B inflam inh 21, S2 tox inactive, ATXN2 expr inh -24% and SW480 rerep 11%.
Screening CCOC(=O)C1=C(C)NC(C)=C(C(=O)OCC)C1c1ccc(Br)o1 returned PINK1 expr mod inconclusive, MCF10A rereplic inconclusive, IL-1B inflam inh -72*, S2 tox inactive, ATXN2 expr inh -11% and SW480 rerep 15%.
Screening COc1ccc(-n2c(-c3ccccc3)c[n+]3c2CCC3)cc1 returned PINK1 expr mod 3%, MCF10A rereplic 0%, IL-1B inflam inh inconclusive, S2 tox inconclusive, ATXN2 expr inh inconclusive and SW480 rerep 2%.
CCCN(CCC)c1nn2c(=O)c(C(=O)NCc3cc(Br)ccc3OC)cnc2s1 was read as PINK1 expr mod 0%.
For Cc1ccc(-c2csc(N3C(=N)SCC3=O)n2)cc1 the results were PINK1 expr mod 2%, MCF10A rereplic -2%, IL-1B inflam inh 23, S2 tox inactive, ATXN2 expr inh 20% and SW480 rerep -6%.
For Cc1ccc(N=CC=C2OC(C)(C)C(C)(C)O2)cc1 the results were PINK1 expr mod 8%, MCF10A rereplic 16µM*, IL-1B inflam inh 3, S2 tox inactive, ATXN2 expr inh 8% and SW480 rerep 0.82µM*.
Cc1ccc(C(C)C)c(OCc2ccc(C(=O)N/N=C/c3ccc(O)c(O)c3)cc2)c1 was read as PINK1 expr mod inconclusive, MCF10A rereplic inconclusive, IL-1B inflam inh -100*, S2 tox inactive, ATXN2 expr inh inconclusive and SW480 rerep inconclusive.
For C(=N\Nc1nc(-c2ccccc2)cs1)/c1ccncc1 the results were PINK1 expr mod 12%, MCF10A rereplic -1%, IL-1B inflam inh inconclusive, S2 tox inactive, ATXN2 expr inh 44% and SW480 rerep -110%.
